Measured values reported in PubChem BioAssay AID588856 (National Center for Advancing Translational Sciences (NCATS), 2011).
Values joined by “and” are separate entries in the source; they are usually repeats but may differ in a detail not shown here. Identical values can stand only once. About 3,100 (0.76%) of roughly 410,000 compounds were called active. This is one part of a sample in which actives are shown more often than they occur. Calls come from the whole dose curve; as a rule, active = well fitted cell-killing curve with a large enough effect; inactive = no such curve, though single readings can be large or run the other way. Some structures have more than one record in an assay (separate samples or runs), and their calls can disagree.

Assay: qHTS for Inhibitors of TGF-b: Cytotox Counterscreen
Conditions: HepG2 CAGA-GFP viability, ATP luminescence, 18 h; series mostly up to 46.1 µM; activity change, negative = cytotoxicity: at the top concentration
Excerpt: TGF-b is a main component in the TGF-b signaling pathway which plays diverse roles in cellular and development pathways. TGF-b is mediated by transcription factors called "Smads". Although the Smad-dependent pathway is the primary canonical TGF-b signaling mode, TGF-b1 can also activate alternative signaling pathways, including those involving MAPK (ERK, JNK and p38). This interaction may mediate or enhance Smad-dependent responses, or can exert Smad-independent effects. The complexity of this signaling cascade allows the TGF-b superfamily to perform unique, overlapping or redundant functions. We believe that targeting the TGF-beta pathway at the Smad-transcription factor level may eliminate the consequences of disrupting the entire pathway and offer specificity without affecting other signaling pathways. Smad3 is the primary transducer of TGF-b's signals and Smad3 regulates many functions attributed to TGF-b signaling. We hypothesize that Smad3 inhibitors will selectively eliminate Smad3-specific TGF-beta signals without undesired off-target effects. We aim to identify Smad3-small molecule antagonists using a quantitative high throughput screening (qHTS) approach.
A high-throughput assay was developed to screen the NIH Molecular Libraries Small Molecule Repository (MLSMR). This is a cell based assay, where TGF-b is tagged with GFP. This is a counterscreen that evaluates the cytotoxicity of the compounds that were screened in the primary cell-based screen (AID 588855).
MH087449NIH Chemical Genomics Center [NCGC]
NIH Molecular Libraries Probe Centers Network [MLPCN]
Assay Submitter (PI): Sushil Rane, National Institute of […]
Suspensions of trypsinized HEPG2 CAGA-GFP cells were dispensed into white, tissue culture-treated, solid 1536-well plates at 5uL/well (1000 cells/well final concentration) in DMEM medium supplemented with 1% FBS. Plates were incubated at 37 degrees C for 2 hours, after which 23 nL of compounds or DMSO were delivered to each well using a pin tool. One uL of recombinant TGF-beta in DMEM (1% FBS) was then dispensed (500 pg/mL final concentration), and plates were incubated at 37 degrees C for 18 hours. Two uL of CellTiter Glo (Promega), a luminescence-based viability reagent, was dispensed, followed by a 10 minute room temperature incubation. The plates were then measured on a PerkinElmer ViewLux plate reader for luminescence (clear filter) using a 5 second exposure. The %Activity was determined from the corrected luminescence values. Wells containing media only (no cells) were used to normalize %Activity of identified toxic compounds; media-only wells corresponded to 100%Activity (complete cell-killing), while DMSO-dosed cell controls were used to normalize 0%Activity (no toxicity).
Concentration-response curves were fitted to the signals arising from the resulting luminescence. The concentration-effect curves were then classified based on curve quality (r2), response magnitude and degree of measured activity, and compounds were subsequently categorized based on their curve class.
Potency is the fitted concentration of half-maximal effect.

Structure (SMILES)	activity change, negative = cytotoxicity	Potency
Cc1ccc(F)cc1NC(=O)CCSc1nc(-c2ccco2)cc(C(F)(F)F)n1	-14.5% (inactive)	–
COC(=O)c1c(NC(=O)c2ccc(S(=O)(=O)N3CCOCC3)cc2)sc2c1CCN(C(C)C)C2	-16.4% (inactive)	–
CN(CCC#N)c1ccc(C=O)cc1	-6.52% (inactive)	–
CC(C)(C)c1ccc(C(=O)C[N+]2(C)CCCc3ccccc32)cc1 (configuration not stated)	-29.9% (inactive)	–
CCCSC(=S)NC1CCS(=O)(=O)C1 (configuration not stated)	–	11.2 µM (active)
Cc1ccc(C)c(S(=O)(=O)c2nnn3c2nc(N2CCOCC2)c2sccc23)c1	-0.494% (inactive)	–
CC(=O)OCC(NC(=O)C(Cc1ccccc1)NC(=O)OC(C)(C)C)C1OC(n2ccc(=O)[nH]c2=O)C(OC(C)=O)C1OC(C)=O (configuration not stated)	5.66% (inactive)	–
O=C(Cn1c(=O)n(-c2ccc(F)cc2)c(=O)c2sccc21)Nc1cccc(C(F)(F)F)c1	-27% (inactive)	–
COc1ccc(-c2nc(S(=O)(=O)c3ccccc3)c(N3CCCCC3)o2)cc1	-4.93% (inactive)	–
Cc1nnc(N2CCCC(C(=O)NCCN(C)C)C2)c2nn(-c3ccccc3)c(C)c12 (configuration not stated)	-5.42% (inactive)	–
CC(C)(C)c1cc(C(=O)NN)n(Cc2ccc(Cl)cc2Cl)n1	–	12.6 µM (active)
CCCCC(=O)OC1=CN(Cc2ccccc2)S(=O)(=O)c2ccccc21	-4.26% (inactive)	–
Cc1cccc(N2CCN(C(=O)c3cc4c(=O)[nH]c5ccccc5c4n3C)CC2)c1C	-13.2% (inactive)	–
O=C(COc1ccc(-c2ccccc2)cc1)NN=C1CCCC1	–	inactive
COC(=O)c1ccc(NC(=O)CN(c2ccc(C)cc2)S(=O)(=O)c2c(C)n[nH]c2C)cc1	-4.61% (inactive)	–
O=C(CSc1nc2ccc(Nc3nc(N4CCOCC4)nc(N4CCOCC4)n3)cc2s1)NCc1ccco1	-31.4% (inactive)	–
CCOc1ccc2nc(N(CCCN(C)C)C(=O)c3ccc(C(=O)c4ccccc4)cc3)sc2c1	–	15.8 µM (active)
COCCn1c(SCC(=O)c2cc(C)ccc2C)nc2cc(C(=O)NC3CCCC3)ccc2c1=O	-6.56% (inactive)	–
CC(=O)Nc1c(C)nn(-c2ccccc2)c1N1CCC(C(=O)Nc2cc(Cl)ccc2C)CC1	-7.86% (inactive)	–
O=C(NCc1ccc(Cl)cc1)c1ccc2c(c1)nnn2C1CCCC1	-20% (inactive)	–
Cc1cccc(NC(=O)CCn2c(=O)oc3ccccc32)c1	-6.99% (inactive)	–
COc1ccccc1CNC(=O)c1cc(-c2cc(Cl)ccc2C)n[nH]1	-28.1% (inactive)	–
Fc1ccc(-c2csc(-c3ccc(C4SCCS4)cc3)n2)cc1F	-2.96% (inactive)	–
COc1ccc(Cn2c(C(=O)O)c(CNCCc3cccs3)c3ccc(OC)cc32)cc1	-6.96% (inactive)	–

Structure (SMILES)	activity change, negative = cytotoxicity	Potency
CN1c2ccc(Cl)cc2-c2nc(SCC(=O)Nc3cc(F)ccc3F)ncc2S1(=O)=O	-5.61% (inactive)	–
Cc1ccc(CN2CCC(CNC(=O)c3cnn(-c4ccc(C)cc4)c3C3CCN(C(=O)OC(C)(C)C)CC3)CC2)cc1	-71.7% (inactive)	–
CCc1nnc(NS(=O)(=O)c2ccc(N=Cc3c(C)[nH]n(-c4ccc(C)cc4)c3=O)cc2)s1	–	8.91 µM (active)
COc1ccc(CN2CCC(=O)c3ccccc3S2(=O)=O)cc1	2.5% (inactive)	–
CCCCCn1c(CCNC(=O)c2ccc(F)cc2)nc2ccccc21	-40.8% (inactive)	–
CCOc1ccc(OCC)c(NC(=O)CN(c2ccc(C)cc2)S(=O)(=O)c2c(C)n[nH]c2C)c1	–	12.6 µM (active)
Cc1cnc(NC(=O)c2ccccn2)s1	–	5.01 µM (active)
COc1cc(Cl)ccc1Nc1ncc(C(=O)N2CCN(c3ccccc3OC)CC2)c2ccccc12	-20.1% (inactive)	–
Cc1[nH]c2ccccc2c1C(=O)C(=O)N(C)c1ccccc1	-2.78% (inactive)	–
COc1ccc(CNC(=O)c2ccc3c(O)c(S(=O)(=O)c4ccccc4)c(=O)[nH]c3c2)cc1	-34.6% (inactive)	–
Cc1cccc(N2CCN(C(=O)c3ccc(Nc4nc5ccccc5n5nnnc45)cc3)CC2)c1C	-1.95% (inactive)	–
CC(C)c1ccc(NC(=O)Cn2nnc(C(=O)NCCc3ccccc3)c2N)cc1	-11.7% (inactive)	–
O=S(=O)(N1CCOCC1)N1CCN(c2ccccc2F)CC1	0.0503% (inactive)	–
O=[N+]([O-])c1ccc(/C=C/c2ccc3cccnc3c2)cc1	-53.7% (inactive)	–
CCCCNC(=O)C1CCCN(c2nnc(C)c3c(C)n(-c4ccc(Cl)cc4)nc23)C1 (configuration not stated)	-16.2% (inactive)	–
CCOC(=O)C[C@H]1c2ccc(C(F)(F)F)cc2S(=O)(=O)N1c1ccccc1	–	inactive and 7.08 µM (active)
O=C1CCC[C@@H]2C[C@@]3(C[C@@H]4CCN1[C@H]24)Nc1ccccc1NC3=NCc1ccccc1	3.95% (inactive)	–
CCOC(=O)c1c(C)oc2nc(C)nc(N(CC(C)C)CC(C)C)c12	-42.6% (inactive)	–
CCc1nc2c(OCc3ccc(Cl)cc3Cl)cccn2c1N(C)C(=O)C(C)C	-112% (inactive)	–
Cc1ccc(C)c(S(=O)(=O)n2nc(C)c(S(=O)(=O)N3CCC(C)CC3)c2C)c1	-2.91% (inactive)	–
COc1ccc(C2=Nn3c(nnc3-c3ccccc3OC)SC2)cc1OC1CCCC1	–	17.8 µM (active)
O=C(COC(=O)c1ccccc1OCCOc1ccccc1)Nc1cccc(Br)c1	-16.2% (inactive)	–
CC1(C)C=Cc2c(ccc(C(=O)/C=C/c3ccccc3)c2O)O1	-21.1% (inactive)	–
